Experiment in all cases: NCI-60 one-dose screen, 48 h (100 = growth as untreated, 0 = no growth, -100 = all killed)
What all share (conditions): 10 µM

For test [1], the system named is HCT-15 colon.
Test [2] deals with HT29 colon.
Test [3] deals with SNB-19 CNS.
For test [4], the system named is U251 CNS.
The test system of test [5] is PC-3 prostate.
Test [6] has as its system SK-MEL-5 melanoma.
Test [7] relates to UACC-62 melanoma.
Test [8] deals with LOX IMVI melanoma.
Test [9] deals with SK-MEL-28 melanoma.
Test [10] concerns SK-MEL-2 melanoma.
Test [11] deals with EKVX NSCLC.
Test [12] relates to SN12C renal.
Test [13] has as its system UO-31 renal.
The subject of test [14] is TK-10 renal.
In test [15] the test system is ACHN renal.
Test [16] relates to CAKI-1 renal.
Test [17] concerns A498 renal.
Test [18] relates to CCRF-CEM leukemia.
For test [19], the system named is MOLT-4 leukemia.

Molecules are shown by their SMILES. This is part of a sample that, as a whole, favours compounds with a hit. Of some 83,000 tested, about 20% had one in any assay.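 Plates (96-well) were seeded with cells, treated with compound at one concentration, and incubated for 48 hours before percent growth was determined.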 A number with no mark means an inactive call. Activity calls are given as the source filed them. How the source made its calls: active means growth percent below 10; inactive means the rest.

Consider `NS(=O)(=O)c1ccc(NC(=O)CSc2ccc(-c3ccccc3)nn2)c(Br)c1`, for which the growth in test [1] was 86.7%; in [2], 99.2%; in [3], 42.9%; in test [4], 17.8%; in test [5], 51.9%; in test [6] it was 85.7%. The growth in [7] is 59.2%; in test [8] it was 42.6%; in test [9] it was 94.7%; in test [10], 95.8%; in test [11] it was 70.1%; in [12] it was 57.4%. Also, the growth was 75.1% in [13]; 118% in test [14]; 54.2% in test [15]; 84.5% in [16]; 120% in test [17]; 89.9% in test [18]. Further, in [19], the growth was 95.6%.
For `CCOc1ccc2ncc(C#Cc3cncc(C(=O)Nc4ccc(CN5CCN(C)CC5)c(C(F)(F)F)c4)c3)n2n1`, the growth in [1] was -86.1% (active); in [2], -51% (active); in [3], -63.3% (active); in [4], -41.5% (active); in test [5] it was -34.9% (active); in [6], -83.4% (active). The growth is -71.3% (active) in test [7]; -80% (active) in test [8]; -83.1% (active) in test [9]; -75.7% (active) in [10]; -65.8% (active) in test [11]; -82.9% (active) in [12]. Further, the growth in test [13] was -65.8% (active); in test [14], -66.5% (active); in test [15], -87% (active); in [16], 30.4%; in test [17], 15.9%; in [18], 7.96% (active). The growth in test [19] was -8.54% (active).
Take `Nc1nc(-c2ccccc2)cs1`: the growth in test [1] is 23.7%; in test [2], 78.6%; in test [3], 77%; in [4] it was 28.3%; in test [5] it was 25.1%; in [6], 59.1%. For the same compound, the growth in test [7] is 53.4%; in test [8] it was 22%; in [9], 87.9%; in [10], 61.6%; in test [11] it was 32%; in test [12] it was 68.2%. For the same compound, the growth in test [13] was 29%; in test [14], 83.5%; in test [15], 59.5%; in test [16], 69.9%; in [17], 94.7%; in test [18], 43.3%. In test [19], the growth was 35.1%.
As to `OCc1[nH]nc2cc(Nc3ncc4ccc(Br)c(OC5CCC(O)CC5)c4n3)ccc12` (stereo not drawn), the growth is -5.87% (active) in test [1]; -41.1% (active) in [2]; 6.37% (active) in test [3]; 8.55% (active) in [4]; 9.54% (active) in test [5]; -99.1% (active) in test [6]. For the same compound, the growth is -89.2% (active) in test [7]; -81.5% (active) in [8]; -68.7% (active) in [9]; -75.8% (active) in test [10]; -27.8% (active) in [11]; 1.92% (active) in test [12]. Also, the growth in [13] was -27.2% (active); in test [14], -89.6% (active); in test [15] it was 0.365% (active); in test [16] it was -17.2% (active); in test [17] it was -26.7% (active); in test [18] it was 0.234% (active). Moreover, the growth in [19] is 1.17% (active).
In the case of `Cc1ccn2c(C(=O)c3ccc(Br)cc3)cc(-c3cc(-c4ccc(N(C)C)cc4)c(C#N)c(N)n3)c2c1`, the growth is 39.7% in test [1]; 34.6% in test [2]; 67.8% in [3]; 19.9% in test [4]; 64.4% in test [5]; 53.1% in test [6]. Further, the growth was 76.7% in test [7]; 30.7% in test [8]; 51.1% in test [9]; 81.1% in [10]; 68.2% in [11]; 76.5% in test [12]. The growth in test [13] was 63.3%; in test [14] it was 98.9%; in [15] it was 71.5%; in [16] it was 67.2%; in test [17], 91.9%; in test [18], 94.3%. Moreover, the growth in test [19] is 94%.
For the compound `O=C(Nc1ccc(I)cc1)Nc1nc2ccc([N+](=O)[O-])cc2s1`, the growth in test [1] was -100% (active); in [2], -93.3% (active); in test [3], -94.3% (active); in test [4], -94% (active); in test [5], -75.7% (active); in test [6], -100% (active). The growth in [7] was -98% (active); in test [8] it was -100% (active); in [9], -99% (active); in [10], -91% (active); in test [11], -93% (active); in [12] it was -97.7% (active). Besides, the growth in test [14] is -92% (active); in test [15], -100% (active); in test [16], -100% (active); in test [17], -91.6% (active); in test [18], -81.1% (active); in test [19] it was -58.1% (active).
For `O=C(N/N=C/c1ccc(B(O)O)o1)c1[nH]c2ccc(Br)cc2c1-c1ccccc1`, the growth is 16.1% in [1]; 3.98% (active) in test [2]; 40.7% in test [3]; 10.1% in [4]; 19.2% in test [5]; 11.5% in test [6]. For the same compound, the growth in test [7] is 19.4%; in [8] it was 32.9%; in test [9], 62.1%; in test [10], 26.5%; in [11], 44.3%; in test [13], 42.2%. For the same compound, the growth in [14] is 64.7%; in test [15], 44.8%; in [16], 30%; in [17], 76.5%; in [18], 3.97% (active); in test [19] it was 16.9%.
For the compound `COc1nccnc1NS(=O)(=O)c1ccc(NC2=C(Cl)C(=O)c3nc(C)ccc3C2=O)cc1`, the growth was 93.7% in test [1]; 120% in test [2]; 97.9% in test [3]; 96.9% in test [4]; 80.2% in test [5]; 100% in test [6]. In addition, the growth is 71.7% in test [8]; 121% in [9]; 113% in test [10]; 88.2% in test [11]; 74.5% in test [13]; 132% in [14]. The growth was 109% in [15]; 88.7% in test [16]; 94% in test [17]; 97% in test [18]; 94.8% in test [19].

The record behind these values is PubChem BioAssay (NCI).
